{"source": "PubChem BioAssay AID834", "about": "(PCMD, 2007)", "note": "Screen size: about 85,000 compounds; about 120 (0.14%) were called active.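 How the source made its calls: active means inhibition above 20%; inactive means inhibition below 20%.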 Only a selection was taken, and actives are over-represented in it overall.", "data": [{"experiment": "clotrimazole potentiators killing Candida biofilms, primary screen, with clotrimazole, Alamar Blue (AID 834);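 further: preformed 24 hr biofilms exposed to compound for 48 hr; 0% = biofilm without compound and 100% = blank killed by clotrimazole plus chlorhexidine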", "settings": "C. albicans biofilm + clotrimazole, at 6 µM, active compounds read high", "values": [{"smiles": "O=c1[nH][nH]c(C(F)(F)F)c1C=NCc1ccccc1Cl", "inhibition": "-3.59% (inactive)"}, {"smiles": "COc1ccc(OC)c(-n2nnnc2SCC(=O)Nc2cc(C)ccc2OC)c1", "inhibition": "4% (inactive)"}, {"smiles": "CC1(C)NC(=O)N(CCCCSc2ccc(Cl)cc2)C1=O", "inhibition": "4.05% (inactive)"}, {"smiles": "CCOC(=O)c1c(NC(=O)CSc2nnc(CNc3ccc(C)cc3C)o2)sc(C)c1C", "inhibition": "0.89% (inactive)"}, {"smiles": "C=CCNC(=O)c1cc2nc(C3CC3)cc(C(F)F)n2n1", "inhibition": "3.65% (inactive)"}, {"smiles": "Fc1ccccc1/C=C1\\CCCC2=C1Nc1ncnn1C2c1ccccc1F", "note": "(stereo not given)", "inhibition": "56.5% (active)"}, {"smiles": "C=CCn1c(-c2ccc3[nH]c(C)c(C)c3c2)n[nH]c1=S", "inhibition": "0.31% (inactive)"}, {"smiles": "CCCn1c(C)cc(C(=O)COC(=O)c2c(C)nn(-c3ccccc3)c2C)c1C", "inhibition": "-1.14% (inactive)"}, {"smiles": "Cc1ccc(CCN2CC(C(=O)O)CC2=O)cc1", "note": "(stereo not given)", "inhibition": "2.77% (inactive)"}, {"smiles": "CC(=O)Nc1ccc(NC(=O)CSCc2cnn(-c3ccccc3)c2-n2cccc2)cc1", "inhibition": "5.53% (inactive)"}, {"smiles": "Cc1csc(OCC(=O)Nc2ccc(C)c(C)c2)n1", "inhibition": "4.83% (inactive)"}, {"smiles": "Cc1ccccc1-n1c(C)cc(/C=C2\\NC(=O)NC2=O)c1C", "inhibition": "2.93% (inactive)"}, {"smiles": "CC(C)(C)n1nnnc1C(c1ccc(Cl)cc1)N1CCSCC1", "note": "(stereo not given)", "inhibition": "6.98% (inactive)"}, {"smiles": "Cc1cccc(NC(=O)C2CC(=O)OC23CCCC3)c1", "note": "(stereo not given)", "inhibition": "-0.65% (inactive)"}, {"smiles": "COC(=O)c1cccc(-n2[nH]nnc2=S)c1", "inhibition": "-3.99% (inactive)"}, {"smiles": "Cc1nn(Cc2ccccc2)c2c1C(c1ccccc1)C(C#N)=C(N)O2", "note": "(stereo not given)", "inhibition": "4.23% (inactive)"}, {"smiles": "CCOC(=O)c1c(NC(C)=O)sc2c(O)c(Br)ccc12", "inhibition": "7.32% (inactive)"}, {"smiles": "CCOCCn1c(C(C)C)nc2ccccc21", "inhibition": "0.21% (inactive)"}, {"smiles": "Cc1cc(C)c(OCC(=O)N/N=C/c2ccco2)c(C)c1", "inhibition": "-5.16% (inactive)"}, {"smiles": "O=P(O)(CP(=O)(c1ccccc1)c1ccccc1)c1ccccc1O", "inhibition": "7.77% (inactive)"}, {"smiles": "CCCOc1cc(C)c(S(=O)(=O)n2nnc3ccccc32)cc1C", "inhibition": "2.8% (inactive)"}, {"smiles": "CC1=NN(/C(=N\\c2nnc(C)s2)Nc2ccccc2)[C@H](c2ccc(C)cc2)S1", "inhibition": "4.3% (inactive)"}, {"smiles": "CCOC(=O)c1cnc(SCc2nc(N)nc(Nc3ccc(OC)cc3)n2)nc1N", "inhibition": "1.79% (inactive)"}, {"smiles": "O=C(NC(C(=O)NCCN1CCOCC1)C12CC3CC(CC(C3)C1)C2)C1CCCCC1", "note": "(stereo not given)", "inhibition": "-1.05% (inactive)"}, {"smiles": "CCOC(=O)C1CSC(CC(=O)Nc2ccc(OCC)cc2)C(=O)N1", "note": "(stereo not given)", "inhibition": "3.56% (inactive)"}, {"smiles": "CCc1ccc(C2C(C#N)=C(N)Oc3n[nH]c(CC(=O)OC)c32)cc1", "note": "(stereo not given)", "inhibition": "8.34% (inactive)"}, {"smiles": "CCn1nccc1C(=O)Nc1ccc(Cl)c(Cl)c1", "inhibition": "6.51% (inactive)"}, {"smiles": "COc1ccc(CCNc2ncnc3nc[nH]c23)cc1OC", "inhibition": "22.7% (active)"}, {"smiles": "COC(=O)c1ccc(Sc2ccc(F)cc2)c(N)c1", "inhibition": "2.2% (inactive)"}, {"smiles": "Cc1ccc(CN(N=Nc2nonc2N)c2nonc2N)c(C)c1", "inhibition": "1.82% (inactive)"}, {"smiles": "O=C1N=C(N2CCCC2)S/C1=C\\c1cccc(Br)c1", "inhibition": "2.13% (inactive)"}, {"smiles": "Cc1cc(SCC(=O)c2ccccc2)nc(SCC(=O)c2ccccc2)n1", "inhibition": "9.02% (inactive)"}, {"smiles": "CC1CCc2c(nc3ncnn3c2Nc2ccc(OC(F)(F)F)cc2)C1", "note": "(stereo not given)", "inhibition": "2.5% (inactive)"}, {"smiles": "CC(C)(CNC(=O)c1cc(=O)[nH]c2ccccc12)N1CCOCC1", "inhibition": "6.02% (inactive)"}, {"smiles": "CC1=NN(C(C)C)C(=O)C1", "inhibition": "9.86% (inactive)"}, {"smiles": "COc1cc2c(cc1OC)C(C(C)C)=NC(C)(C)C2", "inhibition": "4.82% (inactive)"}, {"smiles": "Cc1ccc(CS(=O)(=O)CCC(=O)NC2CC2)cc1", "inhibition": "8.04% (inactive)"}, {"smiles": "CCCCNC(=O)C1(c2ccc(OC)cc2)CCOCC1", "inhibition": "3.55% (inactive)"}, {"smiles": "Oc1ccc(-c2onc3ccc(Cl)cc23)cc1", "inhibition": "3.22% (inactive)"}, {"smiles": "Cc1cccc(N2CCN(C(c3ccc(N(C)C)cc3)c3nnnn3C(C)(C)C)CC2)c1C", "note": "(stereo not given)", "inhibition": "4.97% (inactive)"}, {"smiles": "COc1ccc(S(=O)(=O)NCc2ccc(C(=O)N(C)Cc3ccco3)cc2)cc1", "inhibition": "4.38% (inactive)"}, {"smiles": "COc1cc(C)c(C(C)C)cc1S(=O)(=O)n1ccnc1", "inhibition": "1.15% (inactive)"}, {"smiles": "CCOc1cccc(NC(=O)Cn2nc(-c3ccc4c(c3)OCCO4)ccc2=O)c1", "inhibition": "-3.83% (inactive)"}, {"smiles": "CCOc1ccc2c(c1)C(c1ccc(C)cc1)=NNC(c1ccc(C)cc1)=N2", "inhibition": "-0.27% (inactive)"}, {"smiles": "CC(C)Nc1ncnc2c1nnn2Cc1ccccc1", "inhibition": "-1.71% (inactive)"}, {"smiles": "O=C(Cc1ccccc1)Nc1c(C(=O)N2CCCCCC2)cnn1-c1ccccc1", "inhibition": "-2.24% (inactive)"}, {"smiles": "CC(C)C(=O)Nc1ccc2c(c1)oc1ccccc12", "inhibition": "9.6% (inactive)"}, {"smiles": "CCCc1nc(NCc2ccc3c(c2)OCO3)c2nnn(Cc3ccccc3Cl)c2n1", "inhibition": "7.6% (inactive)"}, {"smiles": "Cc1ccc(CNC(=O)COc2ccc(S(=O)(=O)NC(C)C)cc2)cc1", "inhibition": "4.65% (inactive)"}, {"smiles": "COCCNC(=O)Cn1cc(C(=O)c2cccs2)c2ccccc21", "inhibition": "-3% (inactive)"}, {"smiles": "O=S(=O)(NCCc1ccccc1)c1ccccc1", "inhibition": "5.09% (inactive)"}, {"smiles": "CCn1nnnc1SCC(=O)c1ccc(C)cc1C", "inhibition": "-2.31% (inactive)"}, {"smiles": "COCCNC(=O)COc1ccccc1C", "inhibition": "4.87% (inactive)"}, {"smiles": "CC(C)N1C(=S)SC(C)(C)C1n1oc(=O)n(-c2ccc(Cl)c(Cl)c2)c1=O", "note": "(stereo not given)", "inhibition": "8.09% (inactive)"}, {"smiles": "COC(=O)c1sc(=S)n(-c2ccc(Cl)cc2)c1C", "inhibition": "5.98% (inactive)"}, {"smiles": "CC(=O)Oc1ccc(NC(=O)CCC2CCCCC2)c(C(=O)O)c1", "inhibition": "4.27% (inactive)"}, {"smiles": "CN(C)[C@@H]1C(=O)C(C(N)=O)=C(O)[C@@]2(O)C(=O)C3=C(O)c4c(O)ccc(Cl)c4[C@@H](O)[C@H]3C[C@@H]12", "inhibition": "29.9% (active)"}, {"smiles": "CC1CCCN(C(C(=O)Nc2ccc(C(C)C)cc2)c2ccc3c(c2)OCO3)C1", "note": "(stereo not given)", "inhibition": "6.31% (inactive)"}, {"smiles": "COC(=O)[C@@H](NC(=O)Nc1cc(Cl)ccc1C)C(C)C", "inhibition": "10.7% (inactive)"}, {"smiles": "O=C(COC(=O)c1n[nH]c2ccccc12)NCc1ccccc1", "inhibition": "1.24% (inactive)"}, {"smiles": "COCC(=O)Nc1ccc(Br)cc1", "inhibition": "5.17% (inactive)"}, {"smiles": "CCCCCCNCCn1cnc2c(N)ncnc21", "inhibition": "8.75% (inactive)"}, {"smiles": "COc1ccc(Br)cc1CN1CCN(C(=O)c2cccc(OC)c2OC)CC1", "inhibition": "-0.18% (inactive)"}, {"smiles": "Cc1nnc(SCC(=O)NC2CCCC2)s1", "inhibition": "1.39% (inactive)"}, {"smiles": "CCC(C)NC(=O)c1cc(Cl)ccc1OC", "note": "(stereo not given)", "inhibition": "3.81% (inactive)"}, {"smiles": "Cc1ccc(-n2ccc(=O)c(C(=O)O)n2)cc1", "inhibition": "2.26% (inactive)"}, {"smiles": "O=C(CCCn1c(SCC(=O)c2ccccc2)nc2ccccc2c1=O)NCC1CCCO1", "note": "(stereo not given)", "inhibition": "0.02% (inactive)"}, {"smiles": "COC(=O)Nc1ncc(CN2CCCCC2)s1", "inhibition": "-1.41% (inactive)"}, {"smiles": "CCN1C(=O)/C(=C2/Sc3ccc(OC)cc3N2C)SC1=Nc1ccc(C)cc1", "inhibition": "-3.03% (inactive)"}, {"smiles": "CC(C)CC(=O)Nc1cc(C(F)(F)F)ccc1N1CCOCC1", "inhibition": "1.97% (inactive)"}, {"smiles": "Cc1ccc(C(c2nnnn2CS(=O)(=O)c2ccc(C)cc2)N2CCC(C(N)=O)CC2)cc1", "note": "(stereo not given)", "inhibition": "-1.5% (inactive)"}, {"smiles": "CCOc1ccccc1NC(=O)c1cccnc1", "inhibition": "4.81% (inactive)"}, {"smiles": "O=C1C(Cl)=C(N2CCOCC2)C(=O)N1c1ccccc1", "inhibition": "3.34% (inactive)"}, {"smiles": "CCC(=O)Nc1ccc(S(=O)(=O)NCC2CCCO2)cc1", "note": "(stereo not given)", "inhibition": "5.21% (inactive)"}, {"smiles": "O=C(Nc1cccc(NC(=O)c2ccco2)c1)c1cnccn1", "inhibition": "4.07% (inactive)"}, {"smiles": "Cc1ccccc1-c1nnc(SCC(=O)NCc2ccc3c(c2)OCO3)n1C", "inhibition": "4.85% (inactive)"}, {"smiles": "Cc1cccc(CCNS(=O)(=O)c2ccc(S(=O)(=O)NC3CCCC3)cc2)c1", "inhibition": "-0.29% (inactive)"}, {"smiles": "NC1=NC(=O)C2(COC(c3ccccc3Cl)OC2)S1", "note": "(stereo not given)", "inhibition": "14.2% (inactive)"}, {"smiles": "Cc1ccc(-c2cc(C(=O)NCC3CCCO3)c3ccccc3n2)o1", "note": "(stereo not given)", "inhibition": "5.01% (inactive)"}, {"smiles": "CCOC(=O)c1ccc2c(c1)nc(SCC(=O)NC(C)C)n2CC", "inhibition": "-0.28% (inactive)"}, {"smiles": "CCC(C)NC(=O)c1ccccc1NC(=O)c1ccccc1N(C)S(C)(=O)=O", "note": "(stereo not given)", "inhibition": "-0.05% (inactive)"}, {"smiles": "CCOC(=O)N1CCN(Cc2nc(N)nc(Nc3ccc(C)cc3)n2)CC1", "inhibition": "4.91% (inactive)"}, {"smiles": "COC(=O)c1sccc1-n1cccc1C(=O)C(=O)N1CCCCC1", "inhibition": "6.37% (inactive)"}, {"smiles": "O=C(CN1CCOCC1)Nc1ccccc1", "inhibition": "2.89% (inactive)"}, {"smiles": "COc1ccc(CN(CC(=O)NC2CCCC2)C(=O)CCC(=O)Nc2cc(C)on2)cc1", "inhibition": "-2.23% (inactive)"}, {"smiles": "CC(=O)C1=C(C)NC(C)=C(C(C)=O)C1c1cn(-c2ccccc2)nc1-c1cccs1", "inhibition": "4.22% (inactive)"}, {"smiles": "OC(c1ccccc1)c1nccn1Cc1ccccc1", "note": "(stereo not given)", "inhibition": "6.12% (inactive)"}, {"smiles": "CCOc1ccccc1C(=O)NC1CC2CCCC(C1)N2Cc1ccccc1", "note": "(stereo not given)", "inhibition": "1.7% (inactive)"}, {"smiles": "Cc1ccc(OC(=O)c2ccccc2C(=O)OCC(F)(F)C(F)F)cc1", "inhibition": "-0.38% (inactive)"}, {"smiles": "O=C(NCCCn1ccnc1)Nc1ccc(Cl)cc1Cl", "inhibition": "8.78% (inactive)"}, {"smiles": "CCn1c(SCC(=O)Nc2ccc(OC)c(OC)c2)nnc1-c1c[nH]c2ccccc12", "inhibition": "2.3% (inactive)"}, {"smiles": "Cc1ccc(Cc2c(C)nc3nc(SCC(=O)NCCN4CCOCC4)nn3c2C)cc1", "inhibition": "-3.03% (inactive)"}, {"smiles": "Cc1noc(COc2ccccc2OCc2onc(C)c2Cl)c1Cl", "inhibition": "-3.84% (inactive)"}, {"smiles": "Cc1ccc(S(=O)(=O)NCC(C)NS(C)(=O)=O)cc1", "note": "(stereo not given)", "inhibition": "3.23% (inactive)"}, {"smiles": "O=C(Nc1ccccc1-c1nnn(CC(=O)N2CCCc3ccccc32)n1)c1cccc(Cl)c1", "inhibition": "-4.65% (inactive)"}]}]}
